Measurements taken from PubChem BioAssay AID1159580 (chemical genetic matrix, 2015).
Out of some 5,500 compounds screened, about 2,000 (36%) were called active. Another 18% or so got no clear call; they are omitted. No stated cut-off is given here; in the data, active means normalized growth mostly below about 0.91 (no sharp cut-off); inconclusive means no clear call, values can overlap the other calls; inactive means mostly above about 0.92. Some of the results follow.

Assay: chemical genetic growth profiling, strain panel (AID 1159580);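 further: tested at 20 µM; growth read once vehicle control cultures reached saturation at 30 °C; 1 = growth at the plate median or of vehicle wells; lower values mean less growth of the strain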
Conditions: growth OD

Measured: normalized growth

CCCCCCC(C)OC(=O)COc1ccc(Cl)cc1Cl (configuration not stated)
inactive: S. cerevisiae deletion strains, locus YJR075W, strain HOC1, active compounds read low 0.931 | S. cerevisiae deletion strains, locus YKL009W, strain mrt4, active compounds read low 0.992 | S. cerevisiae deletion strains, locus YKL068W, active compounds read low 0.998 | S. cerevisiae deletion strains, locus YKL085W, strain MDH1 (second series), active compounds read low 0.984 | S. cerevisiae deletion strains, locus YKL085W, strain MDH1, active compounds read low 0.984 | S. cerevisiae deletion strains, locus YKL160W, strain elf1, active compounds read low 0.996 | S. cerevisiae deletion strains, locus YKL190W, strain CNB1, active compounds read low 0.997 | S. cerevisiae deletion strains, locus YKR001C, strain vps1, active compounds read low 0.998 | S. cerevisiae deletion strains, locus YKR026C, strain gcn3, active compounds read low 0.989 | S. cerevisiae deletion strains, locus YKR091W, strain srl3, active compounds read low 0.993 | S. cerevisiae deletion strains, locus YLL001W, strain dnm1, active compounds read low 0.991 | S. cerevisiae deletion strains, locus YLL026W, active compounds read low 0.986 | S. cerevisiae deletion strains, locus YLL041C, strain sdh2, active compounds read low 0.994 | S. cerevisiae deletion strains, locus YLR027C, strain aat2, active compounds read low 0.995 | S. cerevisiae deletion strains, locus YLR039C, strain RIC1, active compounds read low 0.893 | S. cerevisiae deletion strains, locus YLR058C, strain SHM2, active compounds read low 0.996 | S. cerevisiae deletion strains, locus YLR102C, strain apc9, active compounds read low 1 | S. cerevisiae deletion strains, locus YLR113W, strain HOG1, active compounds read low 0.961 | S. cerevisiae deletion strains, locus YLR221C, strain rsa3, active compounds read low 0.989 | S. cerevisiae deletion strains, locus YLR258W, strain gsy2, active compounds read low 0.981 | S. cerevisiae deletion strains, locus YLR262C, strain YPT6 (second series), active compounds read low 0.971 | S. cerevisiae deletion strains, locus YLR262C, strain YPT6, active compounds read low 0.983 | S. cerevisiae deletion strains, locus YLR268W, strain sec22, active compounds read low 0.997 | S. cerevisiae deletion strains, locus YLR320W, strain mms22, active compounds read low 0.982 | S. cerevisiae deletion strains, locus YLR330W, strain CHS5, active compounds read low 0.992 | S. cerevisiae deletion strains, locus YLR342W, strain FKS1 (second series), active compounds read low 1.01 | S. cerevisiae deletion strains, locus YLR342W, strain FKS1, active compounds read low 0.987 | S. cerevisiae deletion strains, locus YLR357W, strain rsc2, active compounds read low 1.01 | S. cerevisiae deletion strains, locus YLR370C, strain arc18, active compounds read low 0.994 | S. cerevisiae deletion strains, locus YLR371W, strain rom2, active compounds read low 0.997 | S. cerevisiae deletion strains, locus YLR384C, strain iki3, active compounds read low 0.993 | S. cerevisiae deletion strains, locus YLR418C, strain cdc73, active compounds read low 0.965 | S. cerevisiae deletion strains, locus YML016C, strain PPZ1, active compounds read low 0.997 | S. cerevisiae deletion strains, locus YML032C, strain rad52, active compounds read low 1.01 | S. cerevisiae deletion strains, locus YML120C, strain ndi1, active compounds read low 0.983 | S. cerevisiae deletion strains, locus YML124C, strain tub3, active compounds read low 0.998 | S. cerevisiae deletion strains, locus YMR058W, strain fet3, active compounds read low 0.994 | S. cerevisiae deletion strains, locus YMR078C, strain ctf18, active compounds read low 1.01 | S. cerevisiae deletion strains, locus YMR125W, strain sto1, active compounds read low 0.983 | S. cerevisiae deletion strains, locus YMR129W, active compounds read low 0.994 | S. cerevisiae deletion strains, locus YMR205C, strain PFK2, active compounds read low 0.968 | S. cerevisiae deletion strains, locus YMR223W, strain ubp8, active compounds read low 0.989 | S. cerevisiae deletion strains, locus YMR231W, strain pep5, active compounds read low 0.993 | S. cerevisiae deletion strains, locus YMR263W, strain SAP30, active compounds read low 0.984 | S. cerevisiae deletion strains, locus YMR307W, strain GAS1, active compounds read low 0.869 | S. cerevisiae deletion strains, locus YNL067W, strain RPL9B, active compounds read low 0.985 | S. cerevisiae deletion strains, locus YNL071W, strain lat1, active compounds read low 0.982 | S. cerevisiae deletion strains, locus YNL128W, strain TEP1, active compounds read low 0.987 | S. cerevisiae deletion strains, locus YNL153C, strain GIM3, active compounds read low 0.996 | S. cerevisiae deletion strains, locus YNL183C, strain NPR1, active compounds read low 0.96 | S. cerevisiae deletion strains, locus YNL209W, strain ssb2, active compounds read low 0.995 | S. cerevisiae deletion strains, locus YNL233W, strain BNI4, active compounds read low 0.989 | S. cerevisiae deletion strains, locus YNL248C, strain rpa49, active compounds read low 0.984 | S. cerevisiae deletion strains, locus YNL250W, strain rad50, active compounds read low 1 | S. cerevisiae deletion strains, locus YNL271C, strain bni1, active compounds read low 1 | S. cerevisiae deletion strains, locus YNL298W, strain CLA4, active compounds read low 1 | S. cerevisiae deletion strains, locus YNL307C, strain MCK1, active compounds read low 0.993 | S. cerevisiae deletion strains, locus YNL322C, strain KRE1 (second series), active compounds read low 0.992 | S. cerevisiae deletion strains, locus YNL322C, strain KRE1, active compounds read low 0.992 | S. cerevisiae deletion strains, locus YNR049C, strain mso1, active compounds read low 0.984 | S. cerevisiae deletion strains, locus YNR052C, strain pop2, active compounds read low 1.01 | S. cerevisiae deletion strains, locus YOL006C, strain TOP1, active compounds read low 0.905 | S. cerevisiae deletion strains, locus YOL012C, strain htz1 0.707 | S. cerevisiae deletion strains, locus YOL147C, strain pex11, active compounds read low 1 | S. cerevisiae deletion strains, locus YOR001W, strain rrp6, active compounds read low 0.995 | S. cerevisiae deletion strains, locus YOR061W, strain CKA2, active compounds read low 0.981 | S. cerevisiae deletion strains, locus YOR069W, strain VPS5, active compounds read low 0.979 | S. cerevisiae deletion strains, locus YOR070C, strain gyp1, active compounds read low 0.985 | S. cerevisiae deletion strains, locus YOR080W, strain dia2, active compounds read low 0.995 | S. cerevisiae deletion strains, locus YOR083W, strain WHI5, active compounds read low 0.999 | S. cerevisiae deletion strains, locus YOR106W, strain vam3, active compounds read low 0.958 | S. cerevisiae deletion strains, locus YOR136W, strain idh2, active compounds read low 1.01 | S. cerevisiae deletion strains, locus YOR144C, strain elg1, active compounds read low 1.01 | S. cerevisiae deletion strains, locus YOR184W, strain ser1, active compounds read low 0.991 | S. cerevisiae deletion strains, locus YOR231W, strain MKK1, active compounds read low 1.04 | S. cerevisiae deletion strains, locus YOR265W, strain rbl2, active compounds read low 0.991 | S. cerevisiae deletion strains, locus YOR270C, strain vph1, active compounds read low 0.953 | S. cerevisiae deletion strains, locus YOR290C, strain snf2, active compounds read low 0.995 | S. cerevisiae deletion strains, locus YOR316C, strain cot1, active compounds read low 1 | S. cerevisiae deletion strains, locus YPL051W, strain arl3, active compounds read low 0.989 | S. cerevisiae deletion strains, locus YPL055C, strain LGE1, active compounds read low 0.94 | S. cerevisiae deletion strains, locus YPL078C, strain atp4, active compounds read low 0.988 | S. cerevisiae deletion strains, locus YPL106C, strain sse1, active compounds read low 1.01 | S. cerevisiae deletion strains, locus YPL240C, strain hsp82, active compounds read low 1 | S. cerevisiae deletion strains, locus YPL241C, strain CIN2, active compounds read low 0.995 | S. cerevisiae deletion strains, locus YPL256C, strain CLN2, active compounds read low 1.01 | S. cerevisiae deletion strains, locus YPR119W, strain clb2, active compounds read low 1 | S. cerevisiae deletion strains, locus YPR141C, strain kar3, active compounds read low 0.995 | S. cerevisiae deletion strains, locus YPR163C, strain tif3, active compounds read low 1.01 | S. cerevisiae deletion strains, locus YPR167C, strain met16, active compounds read low 1 | S. cerevisiae deletion strains, strain wtn01, active compounds read low 1 | S. cerevisiae strains, strain wild type, active compounds read low 0.981
